HIF-2a block = inhibitors of HIF-2a | 786-0 RCC cells HIF-2a reporter, luciferase luminescence, overnight | inhibition, % at 18.8 µM | 360,000 tested, 0.72% active | AID 624352;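 active = inhibition of the luminescence signal of 40% or more relative to plate controls, in a single-dose primary screen at 18.75 µM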
Peg3 prom inh = inhibitors of Peg3 promoter | inhibition, % at 20 µM | 360,000 tested, 1.7% active | HeLa PEG-Prom luciferase reporter, luminescence, overnight;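 active = inhibition of at least 50% at 20 µM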
CF NFkB inh = cystic fibrosis NF-kB activation inhibition; 360,000 tested, 0.86% active; KKLEB NF-kB-GFP reporter, PAF-induced, GFP fluorescence overnight; inhibition, % at 5 µM;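 active = at least 50% inhibition at 5 µM, scaled per plate between neutral and stimulator controls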;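 note: PAF is a Pseudomonas aeruginosa culture filtrate used as stimulus; plate controls were PAF-stimulated DMSO wells for no effect and unstimulated DMSO wells for full effect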
MITF TRPM1 inh = MITF TRPM1 promoter inhibition in SK-MEL-5 cells; SK-MEL-5 TRPM1 promoter luciferase, 24 h; inhibition, % at 12.5 µM; 330,000 tested, 0.83% active;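 active = mean inhibition across replicates of 60% or more, whatever share of single replicates reaches that level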
Beta2AR agonist = activates human beta-2 adrenergic receptor causing internalization; P07550; Am2.2-beta2AR cells, FAP receptor internalization, flow cytometry; response, % (concentration not given with the values); 340,000 tested, 0.43% active; AID 504454;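 active = response above a set limit, near 3 SD of response in nonfluorescent compounds, cut at about 42% in these data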
KKLEB tox = counter-screen for CF NF-kB inhibitors: cytotoxicity; activity change (cytotoxicity), % at 5 µM; KKLEB CF airway cells viability, ATPlite luminescence, overnight; stronger effect = lower value; cells stimulated with P. aeruginosa culture filtrate; 360,000 tested, 0.36% active;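 active = corrected activity change at or below -50% at 5 µM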
Mdm2-MdmX confirm = confirmation of inhibitors of human Mdm2/MdmX interaction, set 2; shares compounds with HIF-2a block; SaOS-2 split-luciferase Mdm2/MdmX complementation, luminescence; inhibition, % at 8 µM; 740 tested, 99% active;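 active = mean inhibition of the luminescence signal across two replicates at or above 26 percent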
Target sequence (O15151 whole entry, looked up): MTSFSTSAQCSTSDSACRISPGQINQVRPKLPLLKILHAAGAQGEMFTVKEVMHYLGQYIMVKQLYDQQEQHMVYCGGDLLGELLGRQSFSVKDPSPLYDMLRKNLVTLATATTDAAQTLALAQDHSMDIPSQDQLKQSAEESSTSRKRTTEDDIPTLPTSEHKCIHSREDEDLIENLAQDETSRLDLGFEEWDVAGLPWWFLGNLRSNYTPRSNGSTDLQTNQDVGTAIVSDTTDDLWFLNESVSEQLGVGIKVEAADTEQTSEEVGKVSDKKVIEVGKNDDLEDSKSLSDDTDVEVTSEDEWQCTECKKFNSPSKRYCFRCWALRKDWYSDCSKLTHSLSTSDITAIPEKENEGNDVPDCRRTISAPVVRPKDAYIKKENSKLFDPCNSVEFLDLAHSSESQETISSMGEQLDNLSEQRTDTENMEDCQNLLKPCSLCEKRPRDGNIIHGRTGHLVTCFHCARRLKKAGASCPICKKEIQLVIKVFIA
Target sequence (Q00987 whole entry, looked up): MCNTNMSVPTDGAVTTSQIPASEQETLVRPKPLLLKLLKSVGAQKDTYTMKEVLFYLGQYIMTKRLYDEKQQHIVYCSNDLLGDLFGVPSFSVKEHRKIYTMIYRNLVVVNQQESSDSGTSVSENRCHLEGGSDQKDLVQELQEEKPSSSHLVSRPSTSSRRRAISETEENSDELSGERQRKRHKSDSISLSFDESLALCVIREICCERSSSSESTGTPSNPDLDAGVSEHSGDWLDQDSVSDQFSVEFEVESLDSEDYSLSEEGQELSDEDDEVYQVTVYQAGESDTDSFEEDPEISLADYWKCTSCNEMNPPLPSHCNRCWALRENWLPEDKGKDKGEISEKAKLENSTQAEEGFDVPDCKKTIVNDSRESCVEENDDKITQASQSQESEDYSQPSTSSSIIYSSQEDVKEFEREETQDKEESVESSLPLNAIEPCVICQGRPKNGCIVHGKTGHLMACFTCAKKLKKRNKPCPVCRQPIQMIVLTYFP
HIF-2a inh conf = HIF-2a inhibition, single concentration confirmation; inhibition, % at 18.8 µM; shares compounds with HIF-2a block; 1,800 tested, 56% active; 786-0 RCC cells, HIF-2a luciferase reporter luminescence, overnight;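 active = mean inhibition across four replicates of at least 40 percent at the single tested concentration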
HIF-1a counter = counter-screen for HIF-2a inhibitors: HIF-1a inhibition in MiaPaCa-2 cells | shares compounds with HIF-2a block | MiaPaCa-2 HIF-1a luciferase reporter, desferoxamine, overnight | inhibition, % at 18.8 µM | 1,800 tested, 72% active;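 active = mean inhibition of the reporter signal across four replicates at the single tested dose of 50% or more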
The depositor's hits bear a star; x = no result given. Shown are actives, neighbours in structure and some others; about 2.8% of the full set was active somewhere.

SMILES	HIF-2a block	Peg3 prom inh	CF NFkB inh	MITF TRPM1 inh	Beta2AR agonist	KKLEB tox	HIF-2a inh conf	HIF-1a counter	others
C[C@@H](CO)NC(=O)c1[nH]cnc1C(=O)Nc1ccc(CNC(=O)OC(C)(C)C)cc1	-2.0	-7.9	-5.3	x	x	10.8	x	x
CC1=CC(C)(C)Nc2ccc(OC(=O)c3ccco3)cc21	81.0*	45.7	24.4	8.0	12.4	1.6	83.3*	92.2*
N#C/C(=C\c1ccccc1)C(=O)N(c1ccccn1)C1CCCCC1	45.4*	21.9	1.0	12.8	26.6	-2.6	45.9*	20.2
O=C(NC(NC(=S)Nc1ccccc1Cl)C(Cl)(Cl)Cl)c1cccc(Cl)c1 (stereo not drawn)	44.3*	45.5	45.0	2.2	25.6	-32.1	19.5	102.0*
COc1cc(Br)cc(/C=C/c2ccc3cccc(O)c3n2)c1OC	-6.9	-7.6	-23.8	23.0	-3.3	-5.0	x	x
Cc1cc(NC(=O)CCCS(=O)(=O)c2nc(-c3cccs3)cc(C(F)(F)F)n2)no1	93.6*	105.8*	89.9*	95.2*	39.4	-53.1*	56.1*	103.7*
CCOc1ccc(C(=O)O/N=C(\N)c2ccccn2)cc1OCC	-205.7	-140.8	-6.8	-38.8	-1.6	-0.9	x	x
CC(=O)Nc1ccc(OCc2cccc3ccccc23)cc1	87.7*	16.6	-16.8	2.9	-5.5	2.2	97.0*	90.0*
O=C(Nc1ccc(N2CCN(C(=O)c3ccccc3)CC2)cc1)c1ccc([N+](=O)[O-])o1	90.2*	102.6*	84.0*	91.1*	8.9	-71.7*	87.9*	105.1*
Cc1cc(C)cc(COc2ccc3c(C)c(CC(=O)O)c(=O)oc3c2C)c1	-26.7	-10.8	11.1	-14.4	4.5	0.2	x	x
Cc1nonc1NC(=O)CSc1nc(C2CCCCC2)nc2ccccc12	44.8*	26.8	36.3	0.1	-13.4	-19.0	30.4	68.1*
CC(C)c1ccc(/C=C(\c2nc3ccccc3[nH]2)S(=O)(=O)c2ccccc2)cc1	90.1*	104.5*	93.4*	87.5*	42.2*	-68.3*	97.8*	104.2*	Mdm2-MdmX confirm=103.0*
CCc1ccc(OCC(=O)N2CC(C(N)=O)Oc3ccccc32)cc1 (stereo not drawn)	-1.6	-19.2	2.7	-6.3	-3.0	-0.5	x	x
COc1ccc(NC(=O)C2(C)CCN2Cc2ccccc2Cl)cc1OC (stereo not drawn)	-8.4	-2.2	20.0	x	x	-3.1	x	x
COc1cccc(C#Cc2ccc3c(c2)O[C@H](CN(C)C)[C@@H](C)CN([C@@H](C)CO)S3(=O)=O)c1	3.4	16.2	20.0	x	x	-8.9	x	x
Cn1nnnc1Sc1ncnc2scc(-c3ccc(F)cc3)c12	77.6*	96.8*	60.3*	82.6*	10.1	-45.0	x	x	Mdm2-MdmX confirm=103.0*
Cc1nc2cc(-c3ccc(Cl)cc3)nn2c(C)c1CCC(=O)NCc1ccco1	80.5*	-53.6	-8.0	39.9	-14.8	-3.7	87.3*	48.0
CNC[C@H](Cc1ccccc1)NC[C@@H](Cc1cccc2ccccc12)NCCc1ccc(C)cc1	22.4	96.6*	43.4	-5.7	98.1*	-50.2*	x	x	Mdm2-MdmX confirm=100.7*
O=C(c1nnc(-c2ccncc2)o1)c1ccccc1Cl	-2.8	11.9	21.1	2.6	-0.2	-9.8	x	x
CC(C)n1cnc2c(Nc3ccc(F)c(Cl)c3)nc(NCCO)nc21	-42.6	-9.4	24.9	9.0	0.1	10.0	x	x
COc1ccc(-c2csc3ncnc(NCCCO)c23)cc1	41.0*	30.1	49.1	-3.4	-1.4	-5.3	8.6	45.7
CCOC(=O)[C@]12CCCC=C1N(Cc1ccc(Cl)cc1Cl)C(=O)[C@H](CC(=O)NCCc1ccccc1OC)C2	-22.9	x	x	x	x	x	x	x
N#CC(c1cccc(Cl)c1)c1ccc2c(C(F)(F)F)cc(C(F)(F)F)nc2n1 (stereo not drawn)	14.2	56.9*	52.7*	74.0*	24.3	-60.2*	x	x	Mdm2-MdmX confirm=101.7*
O=C(C[C@H]1C/C=C\C[C@H](Cc2ccc(F)cc2)C(=O)O[C@@H](c2ccccc2)CNC1=O)N[C@@H](CO)Cc1ccccc1	-1.3	41.8	-14.7	7.6	1.0	-8.4	x	x
CCOc1ccc(C(C#N)N2CCOCC2)cc1OC (stereo not drawn)	12.0	-4.0	-34.2	-1.4	-0.5	7.7	x	x
SMILES	HIF-2a block	Peg3 prom inh	CF NFkB inh	MITF TRPM1 inh	Beta2AR agonist	KKLEB tox	HIF-2a inh conf	HIF-1a counter	others
O=C(NC1CCCCCC1)c1ccc([N+](=O)[O-])s1	60.0*	-80.2	16.3	70.8*	7.3	-3.6	74.1*	77.2*
CC(=O)Nc1cccc(-c2ccnc3c2CC(C(=O)Nc2cccc(OC(F)(F)F)c2)O3)c1 (stereo not drawn)	29.8	42.2	4.4	x	x	-3.4	x	x
CS(=O)(=O)c1nc(-c2ccc(F)cc2)cc(C(F)(F)F)n1	94.6*	106.4*	91.6*	97.3*	72.8*	-96.5*	54.7*	101.7*
O=C1C(=O)c2ccc(-c3ccccc3)cc2-c2ccccc21	93.2*	101.4*	102.5*	103.9*	61.2*	-100.3*	x	x	Mdm2-MdmX confirm=103.2*
O=C(c1ccc(S(=O)(=O)Cc2cc(F)ccc2F)c([N+](=O)[O-])c1)N1CCOCC1	-2.1	16.4	31.0	x	x	5.5	x	x
O=C1NC[C@H](Cc2ccc(O)cc2)N(CCc2cccc(F)c2)C1=O	4.2	x	x	x	x	x	x	x
COc1cc2nc(N3CCN(c4cc(C)ccc4C)CC3)nc(N)c2cc1OC	38.7*	101.7*	3.4	11.9	27.9	-47.2	-9.1	102.4*	Mdm2-MdmX confirm=102.7*
OCC1OC(c2ccc(OCc3ccccc3)cc2OCc2ccccc2)C(O)C1O (stereo not drawn)	-4.9	5.6	16.9	x	x	-7.7	x	x
COc1ccc(C(NC(=O)c2c(F)c(F)c(F)c(F)c2F)c2ccccc2)cc1 (stereo not drawn)	83.1*	93.1*	-14.5	39.8	26.9	-11.9	56.9*	100.2*
Cc1nn(CC(=O)NCCCN2CCN(C)CC2)c(=O)c2cc(-c3ccccc3)nn12	-1.8	-10.9	-7.1	-15.0	-9.7	-5.1	x	x
O=C(CN1C(=O)c2ccccc2S1(=O)=O)c1ccc(OC(F)F)cc1	52.0*	56.1*	-2.7	65.2*	3.8	5.2	75.0*	64.1*
O=C1NC[C@H](CCCCN2CCN(CC3CCCCC3)C(=O)C2=O)N(Cc2ccccc2)C1=O	-0.8	x	x	x	x	x	x	x
NS(=O)(=O)c1ccc(NC(=O)c2ccc(-c3ccccc3)cc2)cc1	6.8	6.2	2.0	5.1	1.4	-2.3	x	x
CC1(C(=O)NS(=O)(=O)c2cccc(Cl)c2)CCN1C(=O)C1(c2ccccc2)CC1 (stereo not drawn)	3.3	-3.0	13.1	x	x	9.2	x	x
Cc1ccc(S(=O)(=O)c2ncccc2[N+](=O)[O-])cc1	72.4*	101.8*	102.1*	76.6*	-73.6	-64.6*	46.7*	20.2	Mdm2-MdmX confirm=100.5*
NC(Cc1ccc(F)cc1)c1csc(Nc2ccc(S(N)(=O)=O)cc2)n1 (stereo not drawn)	6.5	6.1	13.0	x	x	-10.0	x	x
